Structures are written as SMILES.

For test [1], the target named is T1, Protein kinase C zeta type (Homo sapiens) (UniProt Q05513).
T1 sequence (whole entry): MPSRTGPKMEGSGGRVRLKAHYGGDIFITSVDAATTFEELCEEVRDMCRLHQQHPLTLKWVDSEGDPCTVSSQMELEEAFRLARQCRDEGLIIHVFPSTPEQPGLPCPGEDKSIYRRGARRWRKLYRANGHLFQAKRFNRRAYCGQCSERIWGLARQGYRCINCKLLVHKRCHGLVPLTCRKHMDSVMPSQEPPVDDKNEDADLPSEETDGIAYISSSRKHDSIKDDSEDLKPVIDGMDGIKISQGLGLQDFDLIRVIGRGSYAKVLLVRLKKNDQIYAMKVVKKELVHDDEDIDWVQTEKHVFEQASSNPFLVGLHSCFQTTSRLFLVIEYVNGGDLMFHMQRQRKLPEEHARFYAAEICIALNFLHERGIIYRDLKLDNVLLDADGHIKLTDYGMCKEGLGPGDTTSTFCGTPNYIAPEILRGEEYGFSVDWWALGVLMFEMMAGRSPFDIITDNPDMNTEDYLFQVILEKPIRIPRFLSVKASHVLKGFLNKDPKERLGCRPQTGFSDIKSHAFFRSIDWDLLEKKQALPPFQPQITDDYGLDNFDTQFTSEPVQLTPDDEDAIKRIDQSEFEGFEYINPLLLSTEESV
As to conditions: at 1 µM; call rule not given here.

Test [2] deals with T2, Mitogen-activated protein kinase kinase kinase 5 (Homo sapiens) (UniProt Q99683).
T2 sequence (whole entry): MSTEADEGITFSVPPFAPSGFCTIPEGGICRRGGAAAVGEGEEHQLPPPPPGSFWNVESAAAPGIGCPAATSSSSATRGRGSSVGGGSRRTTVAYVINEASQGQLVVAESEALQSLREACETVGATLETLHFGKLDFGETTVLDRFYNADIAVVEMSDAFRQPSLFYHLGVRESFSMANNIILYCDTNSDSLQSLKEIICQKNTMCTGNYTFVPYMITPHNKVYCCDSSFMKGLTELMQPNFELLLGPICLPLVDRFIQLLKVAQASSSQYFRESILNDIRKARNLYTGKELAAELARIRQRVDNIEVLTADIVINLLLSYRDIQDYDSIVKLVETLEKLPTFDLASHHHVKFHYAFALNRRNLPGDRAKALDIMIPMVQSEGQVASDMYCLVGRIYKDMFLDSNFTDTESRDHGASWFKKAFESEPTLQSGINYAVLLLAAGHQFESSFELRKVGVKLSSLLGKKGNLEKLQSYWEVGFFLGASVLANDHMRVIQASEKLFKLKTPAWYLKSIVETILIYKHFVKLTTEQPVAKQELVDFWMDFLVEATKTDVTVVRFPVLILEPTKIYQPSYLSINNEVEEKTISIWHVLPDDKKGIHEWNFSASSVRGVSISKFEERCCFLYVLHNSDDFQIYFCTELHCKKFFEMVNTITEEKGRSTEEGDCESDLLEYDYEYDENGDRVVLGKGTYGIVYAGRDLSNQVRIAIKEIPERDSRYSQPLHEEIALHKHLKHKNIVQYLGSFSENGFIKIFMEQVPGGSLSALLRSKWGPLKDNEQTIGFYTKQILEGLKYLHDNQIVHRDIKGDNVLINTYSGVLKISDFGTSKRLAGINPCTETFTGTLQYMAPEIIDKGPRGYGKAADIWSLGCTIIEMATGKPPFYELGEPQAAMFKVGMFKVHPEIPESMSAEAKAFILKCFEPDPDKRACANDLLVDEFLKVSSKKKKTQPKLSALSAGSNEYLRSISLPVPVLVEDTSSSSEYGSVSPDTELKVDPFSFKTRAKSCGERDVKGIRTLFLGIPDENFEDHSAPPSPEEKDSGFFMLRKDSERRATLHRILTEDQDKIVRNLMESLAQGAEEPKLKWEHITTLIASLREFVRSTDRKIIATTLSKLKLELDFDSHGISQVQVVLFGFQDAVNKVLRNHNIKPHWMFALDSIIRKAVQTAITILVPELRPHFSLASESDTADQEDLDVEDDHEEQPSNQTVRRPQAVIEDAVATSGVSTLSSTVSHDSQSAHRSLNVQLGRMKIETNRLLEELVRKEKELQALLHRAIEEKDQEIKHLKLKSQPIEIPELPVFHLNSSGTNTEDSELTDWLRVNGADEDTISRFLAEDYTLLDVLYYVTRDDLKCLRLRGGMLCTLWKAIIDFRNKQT
As to conditions: at 10 µM.

Test [3] has as its target Tyrosine-protein kinase ABL1 (Homo sapiens) (UniProt P00519). As to conditions: at 1 µM.
For test [4] the target is unchanged. As to conditions: at 10 µM.
In test [5] the target is Tyrosine-protein kinase ABL2 (Homo sapiens) (UniProt P42684). As to conditions: at 1 µM.
Sequence of Tyrosine-protein kinase ABL2 (Homo sapiens) (P42684 whole entry): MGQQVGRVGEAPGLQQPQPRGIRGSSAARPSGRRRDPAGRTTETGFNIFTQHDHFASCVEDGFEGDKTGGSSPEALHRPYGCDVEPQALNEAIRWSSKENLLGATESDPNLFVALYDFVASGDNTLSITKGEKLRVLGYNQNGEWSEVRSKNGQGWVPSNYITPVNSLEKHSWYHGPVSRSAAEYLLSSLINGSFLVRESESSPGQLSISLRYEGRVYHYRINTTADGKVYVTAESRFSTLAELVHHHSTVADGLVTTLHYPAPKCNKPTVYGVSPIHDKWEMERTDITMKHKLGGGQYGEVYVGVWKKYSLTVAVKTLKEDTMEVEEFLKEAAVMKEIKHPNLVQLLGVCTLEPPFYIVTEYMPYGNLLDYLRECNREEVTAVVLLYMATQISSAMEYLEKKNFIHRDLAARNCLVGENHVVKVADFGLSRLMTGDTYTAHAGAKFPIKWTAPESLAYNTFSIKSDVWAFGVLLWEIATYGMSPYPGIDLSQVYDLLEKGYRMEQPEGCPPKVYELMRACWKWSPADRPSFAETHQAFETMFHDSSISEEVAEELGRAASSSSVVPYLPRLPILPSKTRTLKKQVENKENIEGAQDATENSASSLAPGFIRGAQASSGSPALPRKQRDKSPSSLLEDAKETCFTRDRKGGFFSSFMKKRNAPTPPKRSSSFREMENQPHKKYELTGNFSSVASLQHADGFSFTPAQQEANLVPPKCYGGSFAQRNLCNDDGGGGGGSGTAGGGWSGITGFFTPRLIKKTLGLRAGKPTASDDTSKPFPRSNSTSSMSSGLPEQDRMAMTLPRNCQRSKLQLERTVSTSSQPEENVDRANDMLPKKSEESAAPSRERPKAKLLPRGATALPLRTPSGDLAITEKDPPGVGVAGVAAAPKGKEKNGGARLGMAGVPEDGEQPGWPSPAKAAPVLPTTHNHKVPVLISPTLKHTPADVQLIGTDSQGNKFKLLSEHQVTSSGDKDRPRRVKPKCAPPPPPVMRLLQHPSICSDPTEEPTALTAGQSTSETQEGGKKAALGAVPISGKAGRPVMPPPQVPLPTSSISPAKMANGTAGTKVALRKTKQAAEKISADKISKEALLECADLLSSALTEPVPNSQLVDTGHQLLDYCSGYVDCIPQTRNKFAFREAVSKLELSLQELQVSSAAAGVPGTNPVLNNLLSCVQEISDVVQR
Test [6] shares this target. As to conditions: at 10 µM.
Test [7] has as its target T3, Aurora kinase A (Homo sapiens) (UniProt O14965).
T3 sequence (whole entry): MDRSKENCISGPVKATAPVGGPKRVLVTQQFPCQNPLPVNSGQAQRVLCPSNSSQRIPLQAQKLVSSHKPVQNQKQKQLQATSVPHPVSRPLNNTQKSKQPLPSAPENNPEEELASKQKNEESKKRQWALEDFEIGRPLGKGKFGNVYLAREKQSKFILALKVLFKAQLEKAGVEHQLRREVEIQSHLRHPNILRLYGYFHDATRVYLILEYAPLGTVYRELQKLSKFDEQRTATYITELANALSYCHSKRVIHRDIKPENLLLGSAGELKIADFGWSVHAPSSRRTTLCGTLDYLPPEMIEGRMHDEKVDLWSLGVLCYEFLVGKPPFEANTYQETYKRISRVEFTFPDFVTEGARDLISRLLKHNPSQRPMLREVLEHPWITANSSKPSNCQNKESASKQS
As to conditions: at 1 µM.

The target in test [8] is T3, Aurora kinase A (Homo sapiens). As to conditions: at 10 µM.
Test [9] addresses Aurora kinase B (Homo sapiens) (UniProt Q96GD4). As to conditions: at 1 µM.
Test [10] has the same target. As to conditions: at 10 µM.
Test [11] deals with T4, Aurora kinase C (Homo sapiens) (UniProt Q9UQB9).
T4 sequence (whole entry): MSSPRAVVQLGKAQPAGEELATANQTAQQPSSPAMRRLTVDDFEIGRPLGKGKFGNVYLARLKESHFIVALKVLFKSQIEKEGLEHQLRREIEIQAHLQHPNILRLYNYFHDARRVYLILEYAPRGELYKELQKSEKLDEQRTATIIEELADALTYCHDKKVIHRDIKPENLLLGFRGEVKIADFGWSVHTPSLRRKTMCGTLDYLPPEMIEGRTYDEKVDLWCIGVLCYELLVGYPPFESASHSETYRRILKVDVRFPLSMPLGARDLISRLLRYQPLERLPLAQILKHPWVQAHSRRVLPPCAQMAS
As to conditions: at 1 µM.

Test [12] addresses T4, Aurora kinase C (Homo sapiens). As to conditions: at 10 µM.
The target of test [13] is Tyrosine-protein kinase receptor UFO (Homo sapiens) (UniProt P30530). As to conditions: at 1 µM.
Sequence of Tyrosine-protein kinase receptor UFO (Homo sapiens) (P30530 whole entry): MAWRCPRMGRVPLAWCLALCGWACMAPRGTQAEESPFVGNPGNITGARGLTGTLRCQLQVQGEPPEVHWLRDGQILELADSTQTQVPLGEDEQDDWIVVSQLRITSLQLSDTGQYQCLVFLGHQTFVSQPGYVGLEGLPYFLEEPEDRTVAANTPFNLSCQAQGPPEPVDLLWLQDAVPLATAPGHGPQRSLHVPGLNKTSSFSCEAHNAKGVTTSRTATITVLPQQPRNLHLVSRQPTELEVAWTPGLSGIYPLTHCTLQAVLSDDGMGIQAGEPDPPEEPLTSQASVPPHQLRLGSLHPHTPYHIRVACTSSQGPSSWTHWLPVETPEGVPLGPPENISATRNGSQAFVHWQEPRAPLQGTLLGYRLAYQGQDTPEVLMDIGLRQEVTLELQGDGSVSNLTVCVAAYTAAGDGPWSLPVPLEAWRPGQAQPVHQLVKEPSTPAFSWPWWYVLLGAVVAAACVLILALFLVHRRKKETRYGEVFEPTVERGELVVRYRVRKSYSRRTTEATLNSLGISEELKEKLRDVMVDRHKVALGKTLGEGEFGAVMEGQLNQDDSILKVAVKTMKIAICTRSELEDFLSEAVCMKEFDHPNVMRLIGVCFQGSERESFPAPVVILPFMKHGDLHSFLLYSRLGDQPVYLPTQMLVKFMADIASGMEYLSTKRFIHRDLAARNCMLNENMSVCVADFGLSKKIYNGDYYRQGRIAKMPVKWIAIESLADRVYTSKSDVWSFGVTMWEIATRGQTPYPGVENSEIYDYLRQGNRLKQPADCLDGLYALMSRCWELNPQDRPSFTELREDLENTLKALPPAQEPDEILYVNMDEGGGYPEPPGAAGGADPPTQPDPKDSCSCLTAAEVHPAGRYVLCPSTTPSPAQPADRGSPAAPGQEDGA
For test [14] the target is unchanged. As to conditions: at 10 µM.
Test [15] has as its target Protein-tyrosine kinase 6 (Homo sapiens) (UniProt Q13882). As to conditions: at 1 µM.
Test [16] has the same target. As to conditions: at 10 µM.
In test [17] the target is Tyrosine-protein kinase BTK (Homo sapiens) (UniProt Q06187). As to conditions: at 1 µM.
Sequence of Tyrosine-protein kinase BTK (Homo sapiens) (Q06187 whole entry): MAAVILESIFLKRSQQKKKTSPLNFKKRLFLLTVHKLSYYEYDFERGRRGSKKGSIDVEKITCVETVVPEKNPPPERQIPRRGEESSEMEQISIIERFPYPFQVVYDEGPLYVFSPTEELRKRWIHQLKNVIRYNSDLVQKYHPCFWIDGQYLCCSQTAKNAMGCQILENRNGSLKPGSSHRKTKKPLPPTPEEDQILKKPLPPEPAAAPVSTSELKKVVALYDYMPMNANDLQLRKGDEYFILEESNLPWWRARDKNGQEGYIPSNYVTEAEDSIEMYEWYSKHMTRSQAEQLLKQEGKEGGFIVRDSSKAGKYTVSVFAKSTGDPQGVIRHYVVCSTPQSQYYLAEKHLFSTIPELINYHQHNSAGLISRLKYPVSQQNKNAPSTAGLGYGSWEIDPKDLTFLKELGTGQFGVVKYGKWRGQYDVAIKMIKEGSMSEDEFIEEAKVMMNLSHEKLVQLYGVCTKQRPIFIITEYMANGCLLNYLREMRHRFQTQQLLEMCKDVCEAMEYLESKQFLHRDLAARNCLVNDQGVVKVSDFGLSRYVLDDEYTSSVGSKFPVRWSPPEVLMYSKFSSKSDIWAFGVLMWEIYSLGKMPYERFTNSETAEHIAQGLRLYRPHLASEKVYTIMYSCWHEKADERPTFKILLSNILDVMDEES
The target is the same in test [18]. As to conditions: at 10 µM.
Test [19] deals with Tyrosine-protein kinase Blk (Homo sapiens) (UniProt P51451). As to conditions: at 1 µM.
The target is the same in test [20]. As to conditions: at 10 µM.

Sequence of Protein-tyrosine kinase 6 (Homo sapiens) (Q13882 whole entry, looked up): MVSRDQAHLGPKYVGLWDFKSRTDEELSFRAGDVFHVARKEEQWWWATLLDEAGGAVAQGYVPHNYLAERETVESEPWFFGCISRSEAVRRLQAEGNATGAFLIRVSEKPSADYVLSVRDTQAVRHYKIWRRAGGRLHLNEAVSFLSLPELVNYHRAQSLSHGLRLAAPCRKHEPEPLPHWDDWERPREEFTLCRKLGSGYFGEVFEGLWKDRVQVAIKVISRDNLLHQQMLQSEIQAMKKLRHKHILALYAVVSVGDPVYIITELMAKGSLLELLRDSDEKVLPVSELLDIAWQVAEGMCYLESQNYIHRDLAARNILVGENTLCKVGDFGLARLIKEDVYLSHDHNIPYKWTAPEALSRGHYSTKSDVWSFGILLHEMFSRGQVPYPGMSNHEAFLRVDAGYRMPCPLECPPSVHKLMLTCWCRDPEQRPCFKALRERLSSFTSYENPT
Sequence of Aurora kinase B (Homo sapiens) (Q96GD4 whole entry): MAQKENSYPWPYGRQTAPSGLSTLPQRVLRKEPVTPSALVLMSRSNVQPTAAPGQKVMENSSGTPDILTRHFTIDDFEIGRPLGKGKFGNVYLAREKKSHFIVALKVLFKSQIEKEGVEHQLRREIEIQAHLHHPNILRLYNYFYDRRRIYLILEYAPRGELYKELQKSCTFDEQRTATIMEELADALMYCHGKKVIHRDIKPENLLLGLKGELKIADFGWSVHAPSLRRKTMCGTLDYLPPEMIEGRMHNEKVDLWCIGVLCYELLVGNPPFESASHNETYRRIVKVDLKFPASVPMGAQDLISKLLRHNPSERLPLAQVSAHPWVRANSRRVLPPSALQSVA
Sequence of Tyrosine-protein kinase ABL1 (Homo sapiens) (P00519 whole entry): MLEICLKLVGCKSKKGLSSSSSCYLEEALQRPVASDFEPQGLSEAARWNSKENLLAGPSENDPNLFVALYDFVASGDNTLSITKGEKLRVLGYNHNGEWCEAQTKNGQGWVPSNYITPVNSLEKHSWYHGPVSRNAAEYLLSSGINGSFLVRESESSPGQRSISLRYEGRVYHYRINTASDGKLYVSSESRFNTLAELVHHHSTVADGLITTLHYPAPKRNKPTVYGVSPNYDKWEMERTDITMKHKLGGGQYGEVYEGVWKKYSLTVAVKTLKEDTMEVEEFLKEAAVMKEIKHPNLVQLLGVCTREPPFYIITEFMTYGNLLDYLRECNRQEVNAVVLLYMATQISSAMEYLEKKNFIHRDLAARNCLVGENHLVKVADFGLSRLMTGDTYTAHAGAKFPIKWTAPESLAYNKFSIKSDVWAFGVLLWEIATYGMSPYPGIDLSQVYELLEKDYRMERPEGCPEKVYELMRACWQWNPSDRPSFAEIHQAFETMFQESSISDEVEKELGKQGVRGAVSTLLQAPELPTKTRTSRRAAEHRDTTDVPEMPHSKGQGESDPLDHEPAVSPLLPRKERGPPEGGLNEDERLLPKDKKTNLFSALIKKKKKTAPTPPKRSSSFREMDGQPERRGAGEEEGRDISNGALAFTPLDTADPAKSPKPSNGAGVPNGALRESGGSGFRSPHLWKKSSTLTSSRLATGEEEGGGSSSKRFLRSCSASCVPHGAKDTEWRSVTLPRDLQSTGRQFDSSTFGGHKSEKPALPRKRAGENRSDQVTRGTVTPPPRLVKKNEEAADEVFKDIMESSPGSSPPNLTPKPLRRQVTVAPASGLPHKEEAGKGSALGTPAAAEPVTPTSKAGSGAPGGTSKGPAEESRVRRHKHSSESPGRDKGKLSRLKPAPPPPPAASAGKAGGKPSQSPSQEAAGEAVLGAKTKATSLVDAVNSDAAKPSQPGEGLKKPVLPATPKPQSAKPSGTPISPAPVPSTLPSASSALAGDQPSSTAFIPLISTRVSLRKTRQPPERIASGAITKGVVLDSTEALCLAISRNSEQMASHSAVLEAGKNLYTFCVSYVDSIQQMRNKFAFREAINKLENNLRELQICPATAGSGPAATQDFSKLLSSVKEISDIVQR

For `CC#CC(=O)Nc1cc2c(Nc3ccc(F)c(Cl)c3)ncnc2cn1`, the residual activity is 97% (inactive) in [1]; 94% in test [2]; 92% in test [3]; 91% in test [4]; 118% in test [5]; 74% in test [6]. Moreover, the residual activity worked out at 106% in [7]; 108% in test [8]; 114% in test [9]; 85% in test [10]; 99% in test [11]; 73% in test [12]. Further, the residual activity in [13] was determined as 82%; in test [14], 74%; in test [15], 99%; in [16], 97%; in [17] it was 47%; in test [18], 16%. Moreover, the values for the residual activity in [19] and in test [20] were 82% and 49%, respectively.
`CNc1cc2c(Nc3cccc(Br)c3)ncnc2cn1`: the residual activity in [1] was 99% (inactive); in test [2], 112%; in test [3], 85%; in [4], 87%; in [5], 93%; in [6], 79%. The residual activity in [7] was found to be 60%; in test [8], 71%; in test [9], 43%; in [10], 10%; in test [11], 85%; in test [12], 64%. Further, the residual activity was determined as 75% in [13]; 69% in test [14]; 69% in test [15]; 53% in test [16]; 98% in [17]; 83% in [18]. For the same compound, the residual activity in test [19] was 103%; in test [20], 65%.
Regarding `CN(C)c1ccc(/C=C2\C(=O)Nc3ccccc32)cc1`, the residual activity was 118% (inactive) in test [1]; 99% in test [2]; 100% in [3]; 87% in test [4]; 103% in test [5]; 89% in [6]. In addition, the residual activity was found to be 56% in test [7]; 26% in test [8]; 13% in test [9]; 4% in test [10]; 88% in test [11]; 39% in test [12]. The residual activity in test [13] came to 78%; in test [14], 49%; in test [15], 112%; in [16], 97%; in test [17], 113%; in test [18] it was 86%. Besides, the residual activity in test [19] came out at 87%; in [20], 62%.
As to `CO[C@H]1C[C@@H]2CC[C@@H](C)[C@@](O)(O2)C(=O)C(=O)N2CCCC[C@H]2C(=O)O[C@H]([C@H](C)C[C@@H]2CC[C@@H](O)[C@H](OC)C2)CC(=O)[C@H](C)/C=C(\C)[C@@H](O)[C@@H](OC)C(=O)[C@H](C)C[C@H](C)/C=C/C=C/C=C/1C`, the residual activity in test [1] was 96% (inactive); in test [2] it was 96%; in test [3] it was 91%; in test [4], 139%; in [5] it was 119%; in [6], 118%. Also, the residual activity stood at 87% in [7]; 118% in test [8]; 92% in [9]; 73% in test [10]; 79% in test [11]; 69% in test [12]. Also, the residual activity in [13] came to 89%; in [14], 84%; in test [15], 101%; in test [16] it was 102%; in test [17], 91%; in test [18], 106%. In addition, the residual activity in test [19] turned out to be 90%; in test [20] it was 82%.
As to `Cc1ccc(NC2=CC(=O)c3sc(C)nc3C2=O)cc1`, the residual activity in test [1] is 100% (inactive); in test [2] it was 116%; in [3] it was 99%; in [4] it was 82%; in [5] it was 122%; in test [6], 91%. The residual activity stood at 116% in test [7]; 96% in [8]; 104% in test [9]; 68% in [10]; 85% in [11]; 85% in [12]. Besides, the residual activity was 103% in test [13]; 112% in [14]; 111% in [15]; 108% in test [16]; 93% in test [17]; 86% in test [18]. The residual activity in [19] is 112%; in test [20] it was 96%.
As to `O=C1NC(=O)c2cc(Nc3ccc(F)cc3)c(Nc3ccc(F)cc3)cc21`, the residual activity was 101% (inactive) in test [1]; 92% in test [2]; 85% in test [3]; 87% in test [4]; 90% in [5]; 58% in test [6]. For the same compound, the residual activity in test [7] is 89%; in test [8] it was 79%; in [9], 124%; in [10], 120%; in [11], 92%; in [12] it was 73%. Also, the residual activity in [13] was 94%; in test [14] it was 81%; in test [15], 89%; in test [16], 48%; in test [17] it was 86%; in test [18] it was 87%. For the same compound, the values for the residual activity in test [19] and in test [20] were 98% and 38%, respectively.
As to `O=C(Nc1cccc(Nc2cc(Nc3cccc(C(F)(F)F)c3)ncn2)c1)C1CC1`, the residual activity is 101% (inactive) in test [1]; 104% in test [2]; 84% in [3]; 104% in test [4]; 92% in [5]; 90% in [6]. Moreover, the residual activity worked out at 95% in test [7]; 82% in test [8]; 68% in [9]; 30% in test [10]; 90% in test [11]; 87% in [12]. Besides, the residual activity in [13] was 102%; in test [14] it was 83%; in test [15], 94%; in [16], 94%; in test [17], 99%; in test [18] it was 71%. The residual activity amounted to 97% in test [19] and 69% in [20].

The record behind these values is ChEMBL document CHEMBL2218924, “A broad activity screen in support of a chemogenomic map for kinase signalling research and drug discovery” (Biochem J, 2013).
